Screens (PubChem BioAssay)
IL-1B inflam inh: blocks inflammasome-driven IL-1 beta release. THP-1 LPS/ATP IL-1B secretion, AlphaLISA, 16 h; active compounds read low. activity change, % at 57.5 µM. hit rate 4.7% among 360,000. AID 743279; in the data active = activity change below about -50%; inconclusive = mostly about -30% to -49%
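THP-1 cells pretreated 1 hr with compounds (up to 57.5 uM final), then stimulated with LPS (250 ng/mL final) plus ATP (1.25 mM final); secreted IL-1B measured by AlphaLISA after 16 hr, decreased signal indicating inhibition.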
DT40 TDP1 CPT: growth inhibition of DT40 Tdp1-/-;hTDP1 cells with camptothecin (screen for TDP1 inhibitors) | chicken DT40 Tdp1-/-;hTDP1 cells + 20 nM CPT, ATP luminescence, 48 h | Potency, µM (highest dose often 46.2 µM), actives largely listed as inhibitors | hit rate 12% among 420,000; also: nearly all actives have a fitted effect of over 55% in size
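Chicken DT40 Tdp1-/- cells stably complemented with human TDP1 were seeded at 400 cells/well in medium containing 20 nM camptothecin, exposed to pin-transferred compounds, and grown at 37 °C for at least 48 hr. Viability was read as ATP luminescence.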
Six1-Eya2 blk: blocks human Six1 binding to Eya2. AID 651725. hit rate 0.56% among 360,000. AlphaScreen GST-Six1/His-Eya2 binding, biochemical; active compounds read low. activity change, % (no concentration beside the values). Q15475+O00167; in the data active = activity change below about -65%; inconclusive = mostly about -30% to -63%
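Compounds are tested against tagged Six1 and Eya2 proteins bridged by glutathione donor and nickel acceptor beads; after a one-hour incubation at 37 °C without light, AlphaScreen emission is recorded.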
TDP1 cell noCPT: qHTS for Inhibitors of human tyrosyl-DNA phosphodiesterase 1 (TDP1): qHTS in cells in absence of CPT | hit rate 15% among 420,000 | AID 686978, 2013 | DT40 Tdp1-/- hTDP1 cells, no CPT, ATP luminescence, 48 h | Potency, µM (doses to about 46.2 µM), actives largely listed as inhibitors; also: nearly all actives have a fitted effect of over 55% in size
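DT40 Tdp1-/-;hTDP1 cells, no CPT (DMSO vehicle only), 400 cells/well; compounds pin-transferred; ≥48 hr, 37 °C; CellTiter-Glo 30 min RT dark, luminescence read.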
TDP1 inh: TDP1 (human) enzyme inhibition; Q9NUW8; recombinant TDP1, AlphaScreen DNA substrate cleavage; Potency, µM (top dose mostly 130 µM), hits mostly inhibitors; hit rate 0.28% among 350,000; also: nearly all actives have a fitted effect of over 40% in size
Target sequence (Q9NUW8 whole entry, looked up): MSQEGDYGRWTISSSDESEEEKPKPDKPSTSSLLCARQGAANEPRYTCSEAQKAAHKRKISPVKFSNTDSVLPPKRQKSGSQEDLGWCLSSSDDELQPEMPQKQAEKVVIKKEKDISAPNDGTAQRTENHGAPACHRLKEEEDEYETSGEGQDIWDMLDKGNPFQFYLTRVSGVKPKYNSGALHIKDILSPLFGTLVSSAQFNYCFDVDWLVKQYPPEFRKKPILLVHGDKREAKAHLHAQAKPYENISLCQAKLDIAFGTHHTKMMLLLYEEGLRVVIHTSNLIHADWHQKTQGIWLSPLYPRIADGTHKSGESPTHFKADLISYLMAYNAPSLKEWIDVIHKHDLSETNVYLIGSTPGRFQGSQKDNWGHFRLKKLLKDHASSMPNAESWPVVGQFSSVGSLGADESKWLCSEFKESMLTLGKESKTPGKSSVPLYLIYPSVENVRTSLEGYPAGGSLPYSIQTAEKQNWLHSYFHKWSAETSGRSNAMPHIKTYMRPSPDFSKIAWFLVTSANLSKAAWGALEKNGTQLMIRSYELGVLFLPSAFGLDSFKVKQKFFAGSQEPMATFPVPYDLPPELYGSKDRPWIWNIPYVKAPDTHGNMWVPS
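Steps: enzyme plus compound, 15 min RT; add biotin/phosphotyrosine-FITC oligonucleotide (15 nM final), react 5 min; add donor/acceptor beads (10 ug/ml final), 10 min; read AlphaScreen. Tdp1 at 1 nM final.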
CtBP-E1A blk: CtBP/E1A binding inhibition; AlphaScreen GST-E1A/His-CtBP binding, 1536-well; active compounds read low; activity change, % (test concentration not listed); hit rate 0.49% among 340,000; in the data active = activity change below about -65%; inconclusive = mostly about -30% to -63%
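Homogeneous bead-based format: GST-tagged E1A captured on glutathione donor beads, His-tagged CtBP on nickel acceptor beads; compounds precede bead addition by 2 h at 37 °C.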
Numbers stand for hits; 0 = inactive; ? = inconclusive; - = no result given; ! = a repeat was not active. Sampled rows, rich in hits. Any-hit rate of the full collection: about 18%. Unless noted, calls follow the shape of the dose curve; as a rule, active = well fitted curve in the direction sought with a large enough effect; inconclusive = small, poorly fitted or top-dose-only effect, or another doubt; inactive = no such curve, though single readings can be large; an effect the other way counts as inactive or inconclusive.

SMILES	IL-1B inflam inh	DT40 TDP1 CPT	Six1-Eya2 blk	TDP1 cell noCPT	TDP1 inh	CtBP-E1A blk
COc1ccccc1NS(=O)(=O)c1ccc(C)c(NC(=O)C2CCCO2)c1 (configuration not stated)	0	0	0	?	0	-
CC(=O)Nc1ccc2nc(-c3cccn3C)[nH]c2c1	0	0	0	0	-	0
CCc1nnc(NC(=O)c2cccc(C(=O)Nc3nnc(CC)s3)n2)s1	0	0.15µM	0	0.021µM	0	?
CCOC(=O)c1c(C)nc2sc3c(=O)n(-c4ccc(C)cc4)cnc3c2c1-c1ccc(OC)cc1	0	0	0	0	0	0
O=c1nc(/C=C/c2ccc(O)c(O)c2)oc2ccccc12	0	0	0	0	-	0
COc1ccc(F)cc1S(=O)(=O)n1cnc2ccccc21	0	0	0	0	-	0
COc1cccc(OCCSc2nc3ccccc3c(=O)[nH]2)c1	0	0	0	20.6µM	0	0
O=c1cc(-c2ccncc2)oc2ccccc12	-76.8	0	0	?	0	0
COc1ccccc1C(CC(=O)O)c1ccc2c(c1)OCO2 (configuration not stated)	0	0	0	0	0	0
Cc1cc2oc(C(=O)N(Cc3ccccc3)c3ccccn3)cc(=O)c2cc1Cl	0	0	0	0	-	0
Cc1ccc(NC(=O)c2ccc3ccccc3n2)cc1S(=O)(=O)N1CCOCC1	0	?	0	14.6µM	0	0
COc1cc(/C=C2/C(=N)N3C(c4ccccc4)=CSC3=NC2=O)ccc1OCC(=O)O	0	21µM	0	15µM	0	0
C=CCN(c1ccccc1)S(=O)(=O)c1cccc(C(=O)Nc2cccc(C)n2)c1	0	18µM	0	23µM	0	0
C=CCn1c(=O)/c(=C/c2ccc(Cl)cc2)s/c1=C(/C#N)c1nnc2n1CCCCC2	-71.6	?	0	?	0	0
CCN(CC(=O)N1CCN(c2ccccc2)CC1)S(=O)(=O)c1ccc(C)cc1	0	?	0	13µM	0	0
O=C(CSc1nc2ccccc2c(=O)n1CCC(=O)NC1CCCCC1)Nc1ccccc1Cl	-	0	-	0	0	-
O=C(CCNC(=O)OCC1c2ccccc2-c2ccccc21)NOCc1ccccc1	0	3.3µM	0	4.1µM	-	0
COc1ccc(OC)c(NC(=S)NCCC(c2ccccc2)c2ccccc2)c1	0	?	?	14.6µM	-	?
O=C(CCc1ccccc1)Nc1nnc(-c2ccc3c(c2)OCCO3)o1	0	0	0	0	0	0
CCOC(=O)c1c(C)oc2ccc(N(C(=O)c3ccncc3)S(=O)(=O)c3ccc(F)cc3C)cc12	-	?	-	23µM	0	-
Cc1nn(-c2ccc(N3CCCCC3)nn2)c(C)c1CCC(=O)NCc1ccc(OC(C)C)cc1	-	16µM	-	16µM	0	-
CCOc1ccccc1C(=O)NCC(=O)Nc1ccc2c(c1)OCO2	0	0	0	0	0	0
COCCCNC(=O)c1ccc(-n2c(-c3ccccc3)cc3c2CCC(C)C3)cc1 (configuration not stated)	-	?	-	16µM	0	-
COc1ccc(-c2nc(CN3CCN(c4ccccc4OC)CC3)c(C)o2)cc1	-97.4	?	0	?	0	0
CN1C(=O)S/C(=C/c2cccnc2)C1=O	0	?	0	0	0	0
SMILES	IL-1B inflam inh	DT40 TDP1 CPT	Six1-Eya2 blk	TDP1 cell noCPT	TDP1 inh	CtBP-E1A blk
N#Cc1cnn2c(C(F)(F)F)c3c(nc12)CCCC3	0	0	0	?	0	-
COc1ccccc1C1CC(c2ccc(F)cc2)Nc2ncnn21 (configuration not stated)	0	7.3µM	0	21µM	0	0
Cn1cnc(S(=O)(=O)N2CCC(C(=O)Nc3ccc(Cl)c(C(F)(F)F)c3)CC2)c1	-	16µM	-	13µM	0	-
CCOC(=O)C(=Cc1ccc(-c2ccsc2C(=O)OC)o1)C(=O)OCC	0	25.9µM	0	?	0	0
O=c1c2ccccc2nc(SCc2cn3ccsc3n2)n1-c1ccccc1F	0	?	0	?	0	0
CCOc1ccc(CCNC(=O)CCSCc2cccc(Cl)c2)cc1OCC	-	?	-	21µM	0	-
CC/C(=N\NC(=O)c1c(C)nc2ccccn12)c1ccccc1	0	0	0	?	0	0
CCOc1ccccc1C(=O)N[C@H](C(=O)OCc1csc(CC(=O)Nc2ccc(C)cc2)n1)C(C)C	?	18.4µM	0	14.6µM	0	0
O=c1c2ccccc2ncn1-c1cccc(Br)c1	0	0	0	0	-	0
Cc1ccc(CN2CC(N3CCCC3)CS2(=O)=O)cc1 (configuration not stated)	0	0	0	0	-	0
Cc1ccsc1C(=O)N(c1nc2ccccc2s1)c1c(C)cccc1C	0	?	0	23.1µM	0	0
O=C1c2cccc3cccc(c23)C(=O)N1CCCN(C(=O)c1cccs1)c1cccc(F)c1	0	?	0	16µM	0	0
O=C(Cn1c(=O)oc2cc(S(=O)(=O)NCc3ccccc3)ccc21)N1CCCC1	0	0	0	0	-	0
Cn1cnc2c(cnn2C)c1=O	0	0	0	0	-	0
Cc1ccccc1NS(=O)(=O)c1ccc2[nH]cc(C(=O)NC3CCCCC3)c(=O)c2c1	-	?	-	?	25µM	-
Cc1ccc2c(Br)cc(Br)c(O)c2n1	-	7.5µM	-	8.4µM	0	-
O=C(CSc1ccccn1)N1CCN(c2ncc(C(F)(F)F)cc2Cl)CC1	0	?	0	16µM	0	0
CC(=O)Nc1ccc(NS(=O)(=O)c2ccc(-c3cnc(C4CC4)o3)cc2)cc1	0	0	0	0	0	0
Cc1ccc(-n2nc3c(N4CCC(C(=O)N(C)Cc5ccccc5)CC4)nnc(C)c3c2C)cc1	-	0	-	0	0	-
COc1ccccc1/C=N/n1c(N)c(S(=O)(=O)c2cccs2)c2nc3ccccc3nc21	0	0	0	0	0	0
COc1cc(OC)cc(C(=O)Nc2cccc3cccnc23)c1	?	?	0	?	-	0
O=C(c1cc2nc(-c3ccccc3)cc(-c3ccccc3)n2n1)N1CCN(C(=O)c2ccco2)CC1	?	23.1µM	0	14.6µM	0	0
Cc1ccccc1NC(=O)COC(=O)c1ccc(CSc2ccc(Cl)cc2)cc1	0	0	0	0	0	0
Cc1nnc(NC(=O)C2CC(=O)N(Cc3ccccc3)C2)s1 (configuration not stated)	0	0	0	0	0	0
